# Source: ChEMBL document CHEMBL1961873, “Compounds: GSK PKIS; Assays: Nanosyn kinase panel” (2012)
# What was measured:
# [1] = molecular target: Tyrosine-protein kinase CSK (Homo sapiens) (UniProt P41240); conditions: at 1 µM;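 further: each value is an averaged inhibition reading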
# [2] = molecular target: T1, Discoidin domain-containing receptor 2 (Homo sapiens) (UniProt Q16832); conditions: at 0.1 µM
# T1 sequence (whole entry): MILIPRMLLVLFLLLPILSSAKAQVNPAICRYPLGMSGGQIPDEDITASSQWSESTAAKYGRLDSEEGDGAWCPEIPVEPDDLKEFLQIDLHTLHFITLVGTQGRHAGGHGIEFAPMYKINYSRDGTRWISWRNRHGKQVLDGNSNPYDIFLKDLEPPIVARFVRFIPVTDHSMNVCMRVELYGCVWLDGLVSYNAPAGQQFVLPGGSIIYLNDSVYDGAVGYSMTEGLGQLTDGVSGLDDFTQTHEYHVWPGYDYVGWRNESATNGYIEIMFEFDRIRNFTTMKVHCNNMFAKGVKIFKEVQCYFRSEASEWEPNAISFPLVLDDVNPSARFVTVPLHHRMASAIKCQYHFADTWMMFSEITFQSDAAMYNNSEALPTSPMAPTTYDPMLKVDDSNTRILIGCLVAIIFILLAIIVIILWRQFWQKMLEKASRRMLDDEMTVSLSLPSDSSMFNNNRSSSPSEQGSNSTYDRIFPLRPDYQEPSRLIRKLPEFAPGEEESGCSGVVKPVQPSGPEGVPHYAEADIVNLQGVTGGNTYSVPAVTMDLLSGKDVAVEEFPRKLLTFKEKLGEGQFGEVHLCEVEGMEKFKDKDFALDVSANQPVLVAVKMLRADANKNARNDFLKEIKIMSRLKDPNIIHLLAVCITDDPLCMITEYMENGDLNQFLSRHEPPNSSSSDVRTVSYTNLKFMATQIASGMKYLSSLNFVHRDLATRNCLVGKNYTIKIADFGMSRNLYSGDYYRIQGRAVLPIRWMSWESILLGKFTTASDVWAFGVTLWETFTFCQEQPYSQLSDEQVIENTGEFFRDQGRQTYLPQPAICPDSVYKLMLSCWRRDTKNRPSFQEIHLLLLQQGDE
# [3] = molecular target: T1, Discoidin domain-containing receptor 2 (Homo sapiens); conditions: at 1 µM
# [4] = molecular target: Epidermal growth factor receptor (Homo sapiens) (UniProt P00533); conditions: at 0.1 µM
# Epidermal growth factor receptor (Homo sapiens), sequence (P00533 whole entry): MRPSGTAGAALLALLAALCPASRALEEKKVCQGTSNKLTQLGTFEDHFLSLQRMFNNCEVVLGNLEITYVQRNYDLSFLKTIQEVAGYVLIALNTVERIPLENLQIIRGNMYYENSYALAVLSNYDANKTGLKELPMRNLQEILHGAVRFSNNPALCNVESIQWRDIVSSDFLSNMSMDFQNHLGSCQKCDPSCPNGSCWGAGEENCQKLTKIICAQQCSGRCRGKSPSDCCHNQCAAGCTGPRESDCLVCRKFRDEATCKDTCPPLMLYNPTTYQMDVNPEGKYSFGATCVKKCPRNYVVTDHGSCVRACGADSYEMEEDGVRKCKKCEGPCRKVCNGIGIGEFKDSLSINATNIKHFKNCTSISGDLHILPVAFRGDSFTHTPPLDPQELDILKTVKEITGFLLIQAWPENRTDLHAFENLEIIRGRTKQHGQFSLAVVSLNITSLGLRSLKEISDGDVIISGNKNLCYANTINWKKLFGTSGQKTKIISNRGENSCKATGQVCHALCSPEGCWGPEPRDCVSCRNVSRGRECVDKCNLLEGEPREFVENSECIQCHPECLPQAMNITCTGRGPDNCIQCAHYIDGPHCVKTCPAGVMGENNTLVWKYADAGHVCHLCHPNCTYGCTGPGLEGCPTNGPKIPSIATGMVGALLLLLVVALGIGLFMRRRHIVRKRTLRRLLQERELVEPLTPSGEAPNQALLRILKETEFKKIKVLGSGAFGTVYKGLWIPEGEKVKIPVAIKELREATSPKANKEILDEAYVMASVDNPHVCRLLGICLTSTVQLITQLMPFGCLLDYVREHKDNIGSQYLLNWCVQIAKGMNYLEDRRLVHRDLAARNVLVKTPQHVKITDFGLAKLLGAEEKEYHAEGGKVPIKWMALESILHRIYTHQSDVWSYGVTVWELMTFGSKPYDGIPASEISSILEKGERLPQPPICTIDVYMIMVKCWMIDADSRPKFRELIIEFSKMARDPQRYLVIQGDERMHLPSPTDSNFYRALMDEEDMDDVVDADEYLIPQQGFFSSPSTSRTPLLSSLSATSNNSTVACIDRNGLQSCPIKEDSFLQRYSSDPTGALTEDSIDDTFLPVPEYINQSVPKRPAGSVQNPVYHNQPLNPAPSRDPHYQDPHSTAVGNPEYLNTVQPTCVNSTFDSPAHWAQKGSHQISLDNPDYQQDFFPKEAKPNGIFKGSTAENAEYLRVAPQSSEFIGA
# [5] = molecular target: Epidermal growth factor receptor (Homo sapiens) (UniProt P00533); conditions: at 1 µM
# [6] = system: Epidermal growth factor receptor (Homo sapiens), P00533 [L858R]; conditions: at 0.1 µM
# [7] = system: Epidermal growth factor receptor (Homo sapiens), P00533 [L858R]; conditions: at 1 µM
# [8] = system: Epidermal growth factor receptor (Homo sapiens), P00533 [L861Q]; conditions: at 0.1 µM
# Epidermal growth factor receptor (Homo sapiens), P00533 [L861Q], sequence (P00533 whole entry L861Q): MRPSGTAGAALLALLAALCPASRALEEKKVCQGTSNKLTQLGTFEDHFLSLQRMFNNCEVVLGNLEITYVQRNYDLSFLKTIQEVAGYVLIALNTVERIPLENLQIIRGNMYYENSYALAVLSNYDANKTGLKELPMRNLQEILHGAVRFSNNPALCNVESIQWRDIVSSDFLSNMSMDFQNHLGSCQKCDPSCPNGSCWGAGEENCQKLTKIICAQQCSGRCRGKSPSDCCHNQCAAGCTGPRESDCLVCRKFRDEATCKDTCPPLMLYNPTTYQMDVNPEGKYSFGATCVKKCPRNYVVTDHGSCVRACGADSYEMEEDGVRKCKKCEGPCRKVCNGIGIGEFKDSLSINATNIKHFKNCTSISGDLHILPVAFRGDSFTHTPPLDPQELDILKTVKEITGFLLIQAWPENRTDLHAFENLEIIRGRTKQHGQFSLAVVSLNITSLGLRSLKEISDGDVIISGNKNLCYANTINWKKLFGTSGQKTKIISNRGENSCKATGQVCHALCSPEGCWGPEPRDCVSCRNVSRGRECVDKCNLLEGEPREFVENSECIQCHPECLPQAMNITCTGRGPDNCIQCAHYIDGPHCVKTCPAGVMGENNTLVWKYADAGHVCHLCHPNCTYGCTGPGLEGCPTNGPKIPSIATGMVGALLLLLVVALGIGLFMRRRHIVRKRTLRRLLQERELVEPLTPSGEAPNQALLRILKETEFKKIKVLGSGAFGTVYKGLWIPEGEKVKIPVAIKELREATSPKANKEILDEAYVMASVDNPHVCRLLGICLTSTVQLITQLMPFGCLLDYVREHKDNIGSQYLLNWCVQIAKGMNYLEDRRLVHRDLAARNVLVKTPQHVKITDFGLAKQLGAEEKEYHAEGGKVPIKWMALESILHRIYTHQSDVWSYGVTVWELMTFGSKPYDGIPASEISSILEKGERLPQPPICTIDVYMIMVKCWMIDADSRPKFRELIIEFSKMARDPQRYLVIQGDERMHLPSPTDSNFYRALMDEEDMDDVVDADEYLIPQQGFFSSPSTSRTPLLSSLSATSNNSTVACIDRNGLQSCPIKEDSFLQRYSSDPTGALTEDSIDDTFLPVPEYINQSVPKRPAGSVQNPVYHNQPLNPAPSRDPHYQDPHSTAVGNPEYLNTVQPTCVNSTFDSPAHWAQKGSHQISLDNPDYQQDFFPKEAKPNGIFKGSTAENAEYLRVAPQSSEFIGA
# [9] = system: Epidermal growth factor receptor (Homo sapiens), P00533 [L861Q]; conditions: at 1 µM
# [10] = system: Epidermal growth factor receptor (Homo sapiens), P00533 [T790M]; conditions: at 0.1 µM
# Epidermal growth factor receptor (Homo sapiens), P00533 [T790M], sequence (P00533 whole entry T790M): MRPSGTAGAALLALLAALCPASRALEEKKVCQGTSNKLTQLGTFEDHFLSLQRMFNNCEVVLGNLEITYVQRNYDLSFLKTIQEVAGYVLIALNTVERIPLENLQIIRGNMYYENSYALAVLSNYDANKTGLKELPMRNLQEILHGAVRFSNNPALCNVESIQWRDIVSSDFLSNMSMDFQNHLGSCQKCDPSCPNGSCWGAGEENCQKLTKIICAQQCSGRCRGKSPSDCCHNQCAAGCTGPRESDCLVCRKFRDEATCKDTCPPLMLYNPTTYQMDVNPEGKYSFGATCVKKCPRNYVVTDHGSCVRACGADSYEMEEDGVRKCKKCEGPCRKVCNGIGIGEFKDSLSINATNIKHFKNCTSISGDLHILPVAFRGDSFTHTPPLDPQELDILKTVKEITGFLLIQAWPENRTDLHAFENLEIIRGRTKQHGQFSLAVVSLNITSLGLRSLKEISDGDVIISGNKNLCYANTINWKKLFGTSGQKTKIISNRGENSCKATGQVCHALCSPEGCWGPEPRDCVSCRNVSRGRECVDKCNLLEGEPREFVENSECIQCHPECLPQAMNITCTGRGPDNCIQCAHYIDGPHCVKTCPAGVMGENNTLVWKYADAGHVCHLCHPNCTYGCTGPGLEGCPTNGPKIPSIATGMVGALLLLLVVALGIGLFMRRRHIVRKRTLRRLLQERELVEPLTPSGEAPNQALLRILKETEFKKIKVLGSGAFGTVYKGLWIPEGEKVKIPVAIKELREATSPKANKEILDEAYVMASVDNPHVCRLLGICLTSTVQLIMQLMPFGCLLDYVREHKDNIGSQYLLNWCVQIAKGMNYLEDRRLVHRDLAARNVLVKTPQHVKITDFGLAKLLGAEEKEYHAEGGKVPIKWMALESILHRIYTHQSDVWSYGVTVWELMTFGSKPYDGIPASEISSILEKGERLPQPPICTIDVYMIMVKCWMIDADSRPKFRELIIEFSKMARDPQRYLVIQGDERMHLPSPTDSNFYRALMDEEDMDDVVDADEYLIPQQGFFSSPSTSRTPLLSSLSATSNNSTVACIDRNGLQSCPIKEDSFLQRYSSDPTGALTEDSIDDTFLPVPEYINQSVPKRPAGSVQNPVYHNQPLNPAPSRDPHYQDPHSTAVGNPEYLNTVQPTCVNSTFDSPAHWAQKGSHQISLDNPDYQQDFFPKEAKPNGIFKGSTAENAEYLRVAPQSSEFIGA
# Tyrosine-protein kinase CSK (Homo sapiens), sequence (P41240 2-450 limits assumed): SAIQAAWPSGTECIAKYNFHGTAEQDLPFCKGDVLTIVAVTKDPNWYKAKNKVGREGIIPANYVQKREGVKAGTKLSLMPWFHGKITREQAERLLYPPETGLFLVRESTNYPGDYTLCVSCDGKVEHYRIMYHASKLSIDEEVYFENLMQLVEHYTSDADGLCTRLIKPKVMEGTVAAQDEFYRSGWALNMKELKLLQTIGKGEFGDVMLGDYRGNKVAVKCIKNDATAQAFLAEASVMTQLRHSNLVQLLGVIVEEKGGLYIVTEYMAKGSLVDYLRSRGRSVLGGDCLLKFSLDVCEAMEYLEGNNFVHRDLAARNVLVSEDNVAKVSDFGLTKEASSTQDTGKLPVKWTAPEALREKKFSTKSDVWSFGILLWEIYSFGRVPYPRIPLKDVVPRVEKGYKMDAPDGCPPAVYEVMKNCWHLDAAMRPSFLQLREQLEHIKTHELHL
Structure (SMILES),inhibition [1] [%],inhibition [2] [%],inhibition [3] [%],inhibition [4] [%],inhibition [5] [%],inhibition [6] [%],inhibition [7] [%],inhibition [8] [%],inhibition [9] [%],inhibition [10] [%]
CS(=O)(=O)Nc1cccc(-c2ccc3c(NC(=O)C4CC4)n[nH]c3c2)c1,-2.39,0.9,0.99,0.81,0.31,-0.89,-1.93,1.44,-2.52,-1.89
OCc1ccc(-c2nc(-c3ccccn3)c(-c3ccc4c(c3)OCO4)[nH]2)cc1,3.94,2.68,4.73,3.69,6.33,3.45,1.89,3.49,-0.4,2.68
COc1cc(/C=N/Nc2ncnc3c2cnn3C(C)C)ccc1O,-1.57,-0.03,-1.45,6.39,9.9,3.23,12.2,2.56,3.26,0.17
Cc1ccc(O)cc1Nc1ccnc2ccc(S(C)(=O)=O)cc12,94.2,59.8,79.7,12.7,36.6,19.7,72.1,8.5,31.9,3.11
COc1ccc2ncnc(Nc3ccc(OCc4ccccc4)cc3)c2c1,8.35,1.31,2.34,62.7,76.2,12.1,46.3,23.9,39,-0.31
c1ccc(Cc2nc3ccc(Nc4ncnc5ccccc45)cc3[nH]2)cc1,30.9,0.85,1.06,24.3,67.2,2.32,11.3,12,22.2,2.05
NS(=O)(=O)c1cccc(-c2cc3ccncc3cc2OCc2ccccc2)c1,4.74,1.4,6.85,-0.75,3.23,4.24,6.99,4.79,3.2,2.32
COc1cc2ncnc(Nc3ccc4c(cnn4Cc4ccccc4)c3)c2cc1OC,58.2,1.74,1.78,87.2,84.7,72.5,94.4,55.8,84.8,8.65
Cc1ccc(C(=O)NC2CC2)cc1-c1ccc2[nH]ncc2c1,,-0.85,-0.74,-1.17,1.98,-1.88,-2.39,-0.66,-1.04,-2
COc1cccc(-n2ncc3c(N/N=C/c4ccc(S(C)(=O)=O)cc4)ncnc32)c1,18.2,1.49,7.83,6.5,22.6,29.7,57.8,8.34,20.6,0.29
NS(=O)(=O)c1ccc(NC=C2C(=O)Nc3ccc4ncsc4c32)cc1,3.77,1.65,6.94,0.01,0.9,3.08,5.45,2.21,0.54,2.24
COC(=O)c1ccc2c(c1)C(=Cc1cc(Br)c(O)c(Br)c1)C(=O)N2,5.89,2.18,7.08,3.97,2.76,-1.26,11.3,0.68,4.11,0.31
NS(=O)(=O)c1ccc(-c2cc3ccncc3cc2OCc2ccccc2)cc1,5.2,1.3,2.48,-0.53,2.78,5.04,12.6,3.81,5.67,1.46
Cc1cc(-c2ccccn2)cc(C)c1/C=C/c1cncc(-c2nn[nH]n2)c1,20.2,1.22,5.62,2,9.58,2.87,4.85,2.42,5.99,-0.39
COc1cccc(-n2ncc3c(N/N=C/c4ccc(C)cc4)ncnc32)c1,8.35,0.39,2.37,3.01,4.71,2.45,11.7,1.42,6.09,0.91
NS(=O)(=O)c1ccc(Nc2cc(-c3cccc(O)c3)n[nH]2)cc1,5.32,2.49,3.91,0.67,1.98,5.34,5.18,3.68,1.85,2.46

Structure (SMILES),inhibition [1] [%],inhibition [2] [%],inhibition [3] [%],inhibition [4] [%],inhibition [5] [%],inhibition [6] [%],inhibition [7] [%],inhibition [8] [%],inhibition [9] [%],inhibition [10] [%]
ON=C1CCc2cc(-c3nc(C4CCNCC4)[nH]c3-c3ccncc3)ccc21,-6.96,-0.82,-2.38,0.23,2.59,-0.65,-1.1,0.26,-2.11,-0.91
NC(=O)c1cccc(Nc2nccc(Nc3cccc(F)c3)n2)c1,9.32,-1.54,6.93,1.6,10.6,0.01,31.4,0.09,10.1,-0.56
O=C1Nc2ccc(-c3cccnc3)cc2C1=Cc1cc(Br)c(O)c(Br)c1,-1.69,2.03,5.97,-0.06,5.08,4.88,10.5,2.92,2.2,2.3
COc1cccc(-n2nc(C)c3c(N/N=C(\C)c4ccncc4)ncnc32)c1,0.42,0.8,0.38,1.03,2.43,-0.3,1.45,-0.04,0.7,-1.78
CCn1c(-c2nonc2N)nc2c(C#CC(C)(C)O)nc(OCCNC)cc21,5.91,1.73,2.04,0.82,0.07,1.22,3.32,1.91,2.32,1.88
CCS(=O)(=O)c1ccc(OC)c(Nc2nccc(N(C)c3ccc4c(C)n[nH]c4c3)n2)c1,15.2,-0.23,-2.28,7.37,35.2,7.56,43.1,7.97,31.4,4.42
COC(=O)c1cncc(/C=C/c2c(C)cc(O)cc2C)c1,24.8,1.69,10.3,0.29,3.19,2.6,11.5,3.47,7.07,2.64
CCOc1nccc2c1nc(-c1nonc1N)n2CC,7.45,4.52,5.68,2.26,1.18,4.22,7.51,4.18,5.85,1.6
COc1ccc(-c2nn3ncccc3c2-c2ccnc(Nc3cccc(C(F)(F)F)c3)n2)cc1,7.02,2.63,22,9.51,19.1,4.1,21.7,2.85,11.8,1
Cc1ccc2c(-c3ccnc(Nc4ccc5c(c4)OCCO5)n3)c(-c3ccc(C(F)(F)F)cc3)nn2n1,0.48,-0.19,6.25,-0.94,3.45,0.63,5.71,-1.17,5.26,-0.63
Cc1nc(-c2ccccc2)n2nc(NCCCN3CCOCC3)ncc12,1.69,1.13,1.28,5.65,7.11,1.69,4.22,0.9,1.99,-0.64
FC(F)(F)c1ccc(-c2nn3ncccc3c2-c2ccnc(Nc3ccc4c(c3)OCCO4)n2)cc1,6.46,8.59,24.9,6.78,19.2,5.78,40.1,4.86,27.6,0.49
O=S(=O)(CCOCc1ccc(-c2ccc3ncnc(Nc4ccc(OCc5cccc(F)c5)c(Cl)c4)c3c2)o1)c1ccccc1,1.36,1.97,3.8,71.9,84.7,25.1,77.3,33.8,68.4,-0.58
Cc1cc(Cl)cc2c1NC(=O)C2=NNc1ccc(S(N)(=O)=O)cc1,3.65,5.11,4.88,0.92,1.34,0.35,4.79,1.56,4.09,1.21
Oc1cccc(-c2nc(-c3ccccc3)[nH]c2-c2ccncc2)c1,16.5,2.82,10.9,2.76,4.4,6.31,19.7,4.74,8.26,1.84
CC(C)c1ccc(Nc2nccc(-c3cnn4ncccc34)n2)cc1,6.02,1.04,0.75,4.49,6.88,3.51,7.83,4.16,6.18,-0.27
